# Compound activity as filed in PubChem.
# In the library only some 19% were active in any assay of this set; here they are far more common.
# Cycloheximide cs: counter-screen for Shiga toxin inhibitors: cycloheximide protein synthesis inhibition; cell reporter, cycloheximide protein synthesis inhibition counterscreen; AID 2314; max response, %; hit rate 12% among 300,000; in the data active = max response mostly above about 13%, no sharp cut-off; inactive = mostly below about 14%; note: read at 38.3 µM for the half of the compounds with a filed dose
# Pf growth 48h: P. falciparum growth inhibition at 48 hours (one generation). P. falciparum luciferase growth in erythrocytes, 48 h. Potency, µM (doses to about 28.7 µM), most hits filed as inhibitors. hit rate 5.9% among 310,000. AID 504832
#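 Here the parasites carry a stable luciferase gene and grow inside erythrocytes in Albumax-based RPMI medium with compound for one erythrocytic cycle. Activity is scored as loss of luminescent signal.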
# Pf growth 96h: inhibits malaria parasite growth, 96 h; Potency, µM (titrated, usually from 28.7 µM), usual class: inhibitors; hit rate 6.9% among 320,000; P. falciparum luciferase reporter growth, 96 h
#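 Infected RBCs, 2% Hct / 0.05% parasitemia final; luciferase-reporter P. falciparum; cpd 96 h, 37 C, 5% CO2; luciferase detection reagent; luminescence.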
# SARS PLpro yeast: SARS-CoV PLP inhibition in yeast. hit rate 0.19% among 330,000. Potency, µM (doses to about 32.9 µM), hits mostly activators. AID 485353. S. cerevisiae expressing SARS-CoV PLpro, growth rescue; calls by dose curve; note: nearly all actives have a fitted effect of over 55% in size
# AMA1-RON2 inh: inhibitors of Plasmodium falciparum AMA1-RON2 interaction; AlphaScreen AMA1-biotinylated RON2 peptide binding; Potency, µM (top dose mostly 58.2 µM), hits mostly inhibitors; hit rate 0.2% among 360,000; AID 720542; note: nearly all actives have a fitted effect of over 45% in size
#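 AMA1 (3D7) with his tag at 25 nM final met compounds first, then biotinylated RON2 peptide at 25 nM; detection used donor plus acceptor beads, 10 µg/mL apiece, read by AlphaScreen after 30 min at room temperature.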
# Shiga toxin inh: inhibitors of Shiga toxin in Vero cells. Vero cells, Shiga toxin protein synthesis inhibition reporter. inhibition, % at 38.7 µM. hit rate 9.2% among 290,000. AID 2315; in the data active = inhibition mostly above about 28%, no sharp cut-off; inactive = mostly below about 43%
# A number is an active result; n = inactive; u = inconclusive; x = no result shown; [ ] = dose if it differs, or a comment. Unless noted, calls come from the whole dose curve; as a rule, active = well fitted curve in the direction sought with a large enough effect; inconclusive = small, poorly fitted or top-dose-only effect, or another doubt; inactive = no such curve, though single readings can be large; an effect the other way counts as inactive or inconclusive.
SMILES,Cycloheximide cs,Pf growth 48h,Pf growth 96h,SARS PLpro yeast,AMA1-RON2 inh,Shiga toxin inh
O=C1CCC(C(=O)N2CCSCC2)CN1CCc1cccc(F)c1 (stereo not drawn),15,n,n,n,n,n
COc1ccc(NC(=O)CSc2nnc(-c3cccs3)n2N)cc1S(N)(=O)=O,x,x,x,n,n,x
Nc1nc(N2CCOCC2)cc(=O)[nH]1,n,n,u,n,n,n
CCCNC(=O)c1ccccc1NC(=O)C1=CSCCO1,n,n,15µM,n,n,n
COc1cccc(CNC(=O)CN(C)S(=O)(=O)c2ccc3c(c2)n(C)c(=O)c(=O)n3C)c1,n,u,u,n,n,n
COc1ccc(-c2cc(C(=O)NCc3cccnc3)no2)cc1OC,n,n,9.28µM,n,n,n
Cc1ccc(F)cc1NC(=O)N1c2ccccc2NC(=O)CC1C (stereo not drawn),n,n,n,n,n,n
O=C(c1ccc(Cl)c(S(=O)(=O)N2CCCCC2)c1)N1CCCCC1,n,n,n,n,n,n
COc1cccc(-n2nnnc2SCC(=O)Nc2nc3c(s2)CCCC3)c1,25,n,u,n,n,87
Cc1cc(C)c(S(=O)(=O)N2CCCCC2CCNC(=O)C(=O)NC2CC2)c(C)c1 (stereo not drawn),x,9.3µM,u,n,n,x
CC1=NN(c2ccccc2)C(=O)/C1=C/c1ccc[nH]1,21.3,n,n,n,12.6µM,77.9
O=C(C1CC(c2ccc(F)cc2)=NO1)N1CCCCC1 (stereo not drawn),26,n,u,n,n,61
CCOC(=O)C1(CCOc2ccccc2)CCN(Cc2ccc(OCCO)cc2)CC1,n,u,u,n,n,n
O=C(COc1ccc(F)cc1)Nc1nccs1,33,n,n,n,n,51
COc1cc(/C=N/NC(=O)c2nonc2N)cc(OC)c1OC,32.3,n,n,n,n,87.0
Cc1ccc(NC(=O)NNC(=O)Cn2nc(-c3ccccc3)c(-c3ccccc3)c(C#N)c2=O)cc1,n,u,u,n,n,n
CC(C)Cc1nnc(NC(=O)CCC(=O)NCCc2ccc(Cl)cc2)s1,n,n,n,n,n,n
CCc1ccccc1NC(=S)N(Cc1cccnc1)Cc1ccco1,n,u,8.3µM,n,n,n
CCn1c(-c2ccccc2SC)n[nH]c1=S,n,n,u,n,n,n
C/C(=N\NC(=O)CCC(=O)Nc1ccccc1)c1cccs1,n,n,u,n,n,n
Cc1cc(NC(=O)C(=O)NCCN2CCN(S(C)(=O)=O)CC2)ccc1Br,n,n,n,n,n,n
N=C1C(c2ccccc2)=C(O)CN1c1cccc(S(N)(=O)=O)c1,n,n,n,n,n,n
OCCC1CN(Cc2ccccc2O)CCN1CCc1ccccc1 (stereo not drawn),n,9.3µM,n,n,n,n
Cc1ccc(S(=O)(=O)N2CCN(C(=O)Cn3cnc4c3c(=O)n(C)c(=O)n4C)CC2)cc1C,x,u,u,n,n,x
CC1CC(C)CN(C(=O)c2ccc3c(=O)n(Cc4ccc5c(c4)OCO5)c(=S)[nH]c3c2)C1 (stereo not drawn),n,n,7.4µM,n,n,n
SMILES,Cycloheximide cs,Pf growth 48h,Pf growth 96h,SARS PLpro yeast,AMA1-RON2 inh,Shiga toxin inh
S=C(NC1CCCC1)N1CCN(c2ccccn2)CC1,n,n,2.1µM,n,n,n
CCCNC(=O)c1ccccc1NS(=O)(=O)c1ccc2c(c1)OCCO2,n,9.3µM,n,n,n,n
O=C(Nc1sc2c(c1C(=O)NCc1cccnc1)CCCC2)c1ccco1,n,u,u,n,n,n
COc1ccc2nc(SCC(C)=O)c(C#N)cc2c1,36,n,n,n,n,116
Cc1ccccc1C(=O)NC(=S)Nc1sc2c(c1C#N)CCC(C)C2 (stereo not drawn),n,n,n,n,n,n
COc1ccc(-c2ccc(C#N)c(SCC(=O)Nc3sc4c(c3C#N)CCC4)n2)cc1,n,n,n,n,n,n
c1ccc(C2=NC(c3ccccc3)N=C(c3ccccc3)N2)cc1,n,u,n,n,n,n
Cc1cccc(C)c1NC(=O)C1CCN(S(C)(=O)=O)CC1,n,n,u,n,n,n
O=C(NCCc1ccc(Cl)cc1)c1cc(S(=O)(=O)N2CCCCC2)c[nH]1,n,u,n,n,n,n
CC(C)CC(N)c1csc(Nc2ccccn2)n1 (stereo not drawn),x,x,x,x,n,x
O=C1Nc2ccccc2N=C(c2ccc3c(c2)OCO3)C1N(CCc1ccccc1)C(=O)CSc1ncccn1 (stereo not drawn),x,x,x,x,n,x
CC(C)Cc1cc(C(=O)NCc2cccs2)no1,40.1,n,u,n,n,84.1
COc1ccc(Br)cc1CNC(=O)C1CCN(S(=O)(=O)N2CCC(C)CC2)CC1,n,u,12µM,n,n,n
Cc1cccc(/C(N)=N/OC(=O)COc2ccccc2Cl)c1,66,n,u,n,n,21
O=C(NC1=NCCS1)c1cccc2ccccc12,25.9,n,n,n,n,n
COc1ccc(CNC(=O)C(=O)NCCC2CCCCN2S(=O)(=O)c2ccccc2)cc1 (stereo not drawn),x,12µM,u,n,n,x
C=CCOc1cccc(C(=O)N2CCCC(Nc3ccc4c(c3)OCCO4)C2)c1 (stereo not drawn),n,u,n,n,n,n
CCN(CC)S(=O)(=O)c1cccc(N2CC(O)=C(c3ccccc3)C2=N)c1,n,2.6µM,2.6µM,n,n,n
CNC(=O)Oc1cccc(-c2cn3cc(Cl)ccc3n2)c1,n,n,n,n,n,n
COc1cccc(-n2c(SCC(=O)Nc3sc4c(c3C(N)=O)CCC4)nc3ccccc3c2=O)c1,n,4.1µM,n,n,n,n
CCOc1ccc(C(=O)NCCNC(=O)c2ccc(OCC)cc2)cc1,n,u,n,n,n,n
Cc1cccc(C(=O)O/N=C(\N)c2ccccn2)c1,n,n,u,n,n,n
CC(=O)N1CCC(C(=O)N2c3ccccc3N=C(c3ccc4c(c3)OCO4)C2C(=O)Nc2c(C)cccc2C)CC1 (stereo not drawn),x,x,x,x,n,x
Cc1cc(=O)n2nc(N3CCC(C(=O)NCc4ccc(F)cc4)CC3)sc2n1,n,n,u,n,n,n
COc1ccc(N2CCN(CCNC(=O)Nc3ccc(C)cc3Cl)CC2)cc1,n,n,2.3µM,n,n,n
COc1cccc(C(=O)N(C)CC(=O)Nc2ccc(F)c(F)c2F)c1,n,n[0.00184 µM],n,n,n,n
COc1ccc(NC(=O)CN(c2c(C)cccc2C)S(C)(=O)=O)cc1,n,n,n,n,n,n
